# From PubChem BioAssay
# NPC1 prom act – activators of NPC1 promoter | Huh7 NPC1 promoter luciferase reporter, 24 h | Potency, µM (titrated, usually from 9.22 µM), without a hit: top-dose activation, most hits filed as activators | hit rate 2.4% among 320,000; further: % of control where 0% means no effect; nearly all actives have a fitted effect of over 60% in size
#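 Readout is luciferase luminescence, reflecting NPC1 promoter activation in stably transfected Huh7 cells after 24 h compound exposure at 37 °C in reduced-serum medium with 10% FBS.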
# p53 reactivator – restores transcriptional activity of mutant p53. H1299 p53-A138V BP100-luciferase reporter, luminescence, 24 h. Potency, µM (series often up to 92.2 µM), inactives show at the highest dose activity change, positive = activation, most hits filed as activators. hit rate 0.063% among 320,000; further: % of control where 0% means no effect; nearly all actives have a fitted effect of over 45% in size
#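 p53-null H1299 cells stably carrying temperature-sensitive p53-A138V and a BP100-luciferase reporter were pinned with compounds (4-point, 1:5 series) and held 24 hrs at 37 deg C. Luminescence was read 10 min after detection reagent.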
# ELG1 genotox – genotoxicity induction in ELG1-luciferase HEK293T cells; HEK293T ELG1-luciferase reporter, luminescence, 16 h; Potency, µM (series often up to 46 µM), for inactives: at the top dose activity change, positive = activation, most hits filed as activators; hit rate 1.3% among 330,000; AID 504466; further: % of control where 0% means no effect; nearly all actives have a fitted effect of over 60% in size
#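 Step 1: seed 2,000 HEK293T ELG1-luciferase cells per well. Step 2: add compound or DMSO, incubate 16 hr at 37 °C. Step 3: ONE-Glo, 30 min at room temperature, read luminescence.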
# Rab9 promoter act – activates the Rab9 promoter; hit rate 2.8% among 320,000; AID 485297; Potency, µM (titrated, usually from 9.22 µM), inactives show top-dose activation, negative = inhibition, hits mostly activators; Huh7 Rab9 promoter-luciferase reporter, luminescence, 24 h; further: % of control where 0% means no effect; nearly all actives have a fitted effect of over 60% in size
#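 Measured in stably transfected Huh7 cells bearing a Rab9 promoter–luciferase construct: 24 h compound treatment at 37 °C, followed by luminescence detection.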
# FLuc counter – firefly luciferase modulation, counter-screen for miR-21 project | hit rate 6.9% among 360,000 | purified FLuc, Km substrates, luminescence inhibition | P08659 | AID 588342 | Potency, µM (series often up to 57.5 µM), without a hit: top-dose activity change, negative = inhibition, hits mostly inhibitors;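 further: plate controls were vehicle for no effect and reference inhibitor for full effect; nearly all actives have a fitted effect of over 55% in size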
# Target sequence (P08659 whole entry, looked up): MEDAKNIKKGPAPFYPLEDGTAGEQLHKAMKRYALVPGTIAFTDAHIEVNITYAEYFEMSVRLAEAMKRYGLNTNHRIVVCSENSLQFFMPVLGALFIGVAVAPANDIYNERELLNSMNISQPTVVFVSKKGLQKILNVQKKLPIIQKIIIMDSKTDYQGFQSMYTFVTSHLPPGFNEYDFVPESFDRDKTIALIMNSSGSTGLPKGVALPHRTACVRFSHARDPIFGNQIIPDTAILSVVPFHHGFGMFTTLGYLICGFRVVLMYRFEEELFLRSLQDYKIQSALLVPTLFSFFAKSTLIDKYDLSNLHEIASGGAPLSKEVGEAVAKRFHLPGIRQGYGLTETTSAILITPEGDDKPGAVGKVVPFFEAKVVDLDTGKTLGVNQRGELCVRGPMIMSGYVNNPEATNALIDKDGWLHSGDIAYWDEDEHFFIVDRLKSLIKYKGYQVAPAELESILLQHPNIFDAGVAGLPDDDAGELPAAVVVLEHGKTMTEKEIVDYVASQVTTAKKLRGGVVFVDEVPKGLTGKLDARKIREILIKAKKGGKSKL
#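 Purified P. pyralis luciferase, 10 nM final, with Km-level 10 uM D-luciferin and 10 uM ATP in 50 mM Tris acetate pH 7.5, 10 mM Mg acetate, 0.01% Tween-20, 0.05% BSA; 6-point qHTS titration about 60 µM downward; luminescence read.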
# SMN2 splice up – SMN2 splice variant enhancement; HEK293 SMN2-luciferase splicing reporter, luminescence, 30-36 h; hit rate 2.8% among 210,000; Potency, µM (series often up to 46.1 µM), for inactives: at the highest dose activity change, positive = activation, hits mostly activators; AID 1458; further: % of control where 0% means no effect; nearly all actives have a fitted effect of over 55% in size
#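 HEK293 cells carry an SMN2 minigene-luciferase reporter in which exon 7 inclusion puts luciferase in frame. Cells were seeded at 2000 cells/well, attached for 10-12 hours, then exposed to compounds for 30-36 hours at 37C before ONE-Glo luminescence.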
# An asterisk follows results filed as active; u = inconclusive; x = no result shown. Hits are enriched below; roughly 7.4% of the tested compounds scored in any of these assays. The call rests on the fitted dose curve; in most records, active means well fitted curve in the direction sought with a large enough effect; inconclusive means small, poorly fitted or top-dose-only effect, or another doubt; inactive means no such curve, though single readings can be large; an effect the other way counts as inactive or inconclusive. Potency means the concentration at half of the fitted maximal effect.
SMILES,NPC1 prom act,p53 reactivator,ELG1 genotox,Rab9 promoter act,FLuc counter,SMN2 splice up
CCOc1ccc(-c2cc(C(=O)Oc3ccc(C#N)cc3)no2)cc1,x,x,x,x,-0.8%,x
COCC(C)NC(=O)c1cc(-c2ccc(O)cc2)on1 (centres undefined),26.6%,u,u,25.3%,-19.7%,8.7%
Cn1c(=O)n(C)c2cc(/C=N/NC(=O)c3ccc(Cl)cc3Cl)ccc21,0.0%,-5.4%,13.7%,-3.6%,4.6%,28.4%
O=C(Cc1csc(N2CCOCC2)n1)N/N=C/c1ccc(Cl)cc1Cl,-3.8%,-2.0%,-6.3%,0.2%,u,-8.5%
CC(C)(C)c1ccc(OCCC(=O)OCC(=O)NC2CCS(=O)(=O)C2)cc1 (centres undefined),-4.0%,4.2%,0.3%,-5.7%,u,x
O=C(Nc1cccc(Cl)c1)c1cc(-c2ccccc2)on1,x,x,x,x,1.51µM*,x
CCN(CC)c1ccc(C(=O)Nc2ccccc2)cc1[N+](=O)[O-],u,-12.3%,0.2%,u,12µM*,11.2µM*
COCCNC(=O)C(=O)N/N=C/c1cccs1,-2.7%,4.8%,-6.6%,2.1%,1.7%,-1.5%
COc1ccc(C2=CC(=O)C[C@H](c3ccc(OC)cc3)C2)cc1,1.4%,16.7%,6.9%,25.9%,-15.6%,x
O=C(COC(=O)c1cc2ccccc2oc1=O)Nc1cccc(S(=O)(=O)N2CCCCCC2)c1,2.1%,u,u,12.0%,-18.9%,17.4%
COc1ccc(Cl)cc1C(=O)Nc1ccc(OCC(=O)N2CCOCC2)cc1,6.5%,-5.6%,-6.1%,-3.8%,u,x
Cc1ccccc1CS(=O)(=O)Cc1ccc(C(=O)NCc2ccc(F)cc2)o1,x,x,x,x,-0.1%,x
CCOc1ccc(-c2n[nH]c(=S)o2)cc1,-4.3%,2.8%,15.9%,19.5%,10.7µM*,17.3%
CC(C)Oc1cccc(-c2cc(C(=O)N3CCN(S(C)(=O)=O)CC3)c3ccccc3n2)c1,20.4%,-0.6%,-15.1%,24.7%,3.01µM*,u
N#C/C(=C\c1cccs1)C(=O)Nc1nccs1,3.55µM*,9.2%,u,2.82µM*,4.26µM*,u
COc1cc(NC(=O)c2ccc3c(c2)OCCO3)ccc1NC(=O)c1cccs1,18.4%,-0.8%,2.4%,18.1%,5.36µM*,20.4%
CCc1nnc(NC(=O)c2ccc(COc3ccccc3)o2)s1,2.2%,u,16.0%,3.3%,-13.5%,-2.3%
CC(=O)Nc1ccc(NCc2cccs2)cc1,12.3%,-30.9%,6.1%,20.5%,-11.9%,x
Cc1ccc(C(O)C(=O)c2ccco2)cc1 (centres undefined),-2.2%,-4.7%,-1.7%,3.1%,5.7%,x
COc1ccc(-c2csc(=NCCO)n2-c2ccccc2)cc1,18.0%,7.1%,12.6%,9.2%,19µM*,x
O=C(COC(=O)c1ccc([N+](=O)[O-])o1)Nc1ncc(Cl)cc1Cl,x,2.6%,-0.5%,x,x,x
Cc1ccc(-c2cc(C(F)(F)F)n3ncc(-c4ccc(Cl)cc4)c3n2)cc1,x,x,x,x,0.5%,-9.1%
O=C(CNC(=O)c1ccccn1)N=Nc1c(O)[nH]c2ccccc12,0.2%,12.0%,-0.6%,11.5%,15.1µM*,x
COC(=O)c1sccc1S(=O)(=O)N(CC(=O)Nc1cc(C)ccc1C)c1ccc(C)c(C)c1,x,x,x,x,3.2%,x
CC(C)(C)n1ncc2c(=O)n(CC(=O)NCc3ccccc3)cnc21,0.447µM*,u,u,u,4.78µM*,2.82µM*
SMILES,NPC1 prom act,p53 reactivator,ELG1 genotox,Rab9 promoter act,FLuc counter,SMN2 splice up
CN(C)c1ccc(/C=C/c2nc(-c3ccccc3O)n(-c3ccccc3)n2)cc1,x,x,x,x,-9.0%,-14.4%
CCn1c(C(=O)NCc2ccccc2Br)cc2oc3ccccc3c21,x,x,x,x,-10.0%,4.47µM*
Cc1ccc(S(=O)(=O)Nc2cccc(-c3ccc(N4CCC(C)CC4)nn3)c2)s1,x,x,x,x,0.757µM*,x
COCCNc1oc(-c2ccc(Cl)cc2)nc1C#N,u,13.1%,u,u,10.7µM*,u
COc1ccc(N(C(=O)Cn2nnc3ccccc32)C(C(=O)NCc2ccccc2)c2ccc(F)cc2)cc1 (centres undefined),x,x,x,x,0.1%,9.5%
Cc1ccccc1-c1nnc(Cc2ccccc2)o1,3.98µM*,u,u,3.98µM*,10.7µM*,11.2µM*
O=C(Oc1cccc(F)c1)c1ccc2c(=O)n3c(nc2c1)CCC3,-1.0%,-0.3%,2.8%,-4.2%,15.1µM*,x
COc1ccc(/C=C(\CC(=O)O)c2nc3ccccc3o2)cc1,1.6%,4.1%,16.4µM*,u,9.53µM*,29.7%
CCCCN1CN=C(Nc2nc3ccccc3o2)NC1,u,u,u,3.55µM*,u,29.0%
COc1cccc(N2CCN(C(=O)c3ccc(NC(=O)c4nsc5ccccc45)cc3)CC2)c1,x,x,x,x,1.2µM*,x
CCc1ccc(OCCCCN(C)Cc2ccccc2)cc1,0.9%,4.9%,4.9%,2.4%,-1.9%,x
CC1(C)CCC2(C(=O)O)CC[C@]3(C)C(=CCC4[C@]5(C)CCC(O)C(C)(C)C5C(O)C[C@]43C)C2C1 (some centres undefined),x,x,x,x,x,7.9%
O=C(NCCn1cccn1)C1CCC(=O)N(CCc2ccccc2)C1 (centres undefined),-4.3%,13.2%,4.7%,3.7%,0.1%,x
N/C(=N\OC(=O)c1ccccc1Cl)c1cccc([N+](=O)[O-])c1,1.41µM*,x,2.59µM*,0.891µM*,1.2µM*,x
O=C(O)Cn1nnc(-c2ccc(OCc3ccccc3Cl)cc2)n1,2.1%,19.2%,4.7%,-2.9%,19µM*,x
CCOC(=O)CSc1nc(C)c2cc(C)c(C)cc2n1,-5.1%,1.3%,2.0%,-3.4%,u,x
CCOc1ccc(OCc2cccc(C(=O)N3CCOCC3)c2)cc1,0.0891µM*,-23.2%,0.13µM*,0.0891µM*,0.301µM*,0.355µM*
N#Cc1ccc(CN2CC[C@@]3(CCCN(C(=O)c4ccncc4)C3)C2)cc1,x,x,x,x,x,-11.1%
CCc1ccc(-c2cn(-c3nc(C)cc(C)n3)c(=N)o2)cc1,1.7%,6.8%,-8.1%,0.3%,5.36µM*,1.5%
O=C(NC1CCCCC1)[C@H](O)[C@@H](O)C(=O)NC1CCCCC1,-0.6%,-3.4%,0.6%,-5.5%,6.6%,8.1%
CCOC(=O)c1ccccc1NC(=O)c1nn(-c2ccc(C)cc2)c(=O)n(C)c1=O,x,x,x,x,0.2%,x
